High-throughput results: PubChem, National Center for Advancing Translational Sciences (NCATS)
Compounds with a hit are over-represented: about 21% of the library has one in this group of screens.
Pf growth 48h – inhibits P. falciparum growth in the first generation, 48 h; P. falciparum luciferase growth in erythrocytes, 48 h; Potency, µM (doses to about 28.7 µM), actives largely listed as inhibitors; actives 5.9% (n = 310,000); AID 504832
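Parasite viability was followed by luminescence of a genomically integrated firefly luciferase. Cultures held 0.1% parasitemia at 2% hematocrit (final), incubated under 5% CO2 at 37 C.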
HCV inh – blocks hepatitis C virus; Huh7.5.1 HCVcc-Cre infection, luciferase reporter, 44 h; Potency, µM (titrated, usually from 41.8 µM), most hits filed as inhibitors; AID 651820; actives 3.4% (n = 340,000)
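Seed cells (1,000/well) for 4 h; treat with compound and infect with HCVcc-Cre, moi about 0.5. Incubate 44 h, then detect luciferase activity.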
Pf growth 96h – P. falciparum growth inhibition at 96 hours; P. falciparum luciferase reporter growth, 96 h; Potency, µM (doses to about 28.7 µM), most hits filed as inhibitors; actives 6.9% (n = 320,000)
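P. falciparum expressing integrated firefly luciferase grown in erythrocytes (2% hematocrit, 0.05% parasitemia final) with compounds for 96 hours at 37 C, 5% CO2. Growth inhibition read as loss of luminescence after adding luciferase detection reagent.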
CHX counter – counter-screen hit for Shiga toxin inhibitors, cycloheximide; max response, %; AID 2314; actives 12% (n = 300,000); cell reporter, cycloheximide protein synthesis inhibition counterscreen; in the data active = max response mostly above about 13%, no sharp cut-off; inactive = mostly below about 14%; note: read at 38.3 µM for the half of the compounds with a filed dose
Shiga toxin inh – Shiga toxin inhibition; Vero cells, Shiga toxin protein synthesis inhibition reporter; actives 9.2% (n = 290,000); inhibition, % at 38.7 µM; in the data active = inhibition mostly above about 28%, no sharp cut-off; inactive = mostly below about 43%
AMA1-RON2 inh – inhibitors of Plasmodium falciparum AMA1-RON2 interaction | AlphaScreen AMA1-biotinylated RON2 peptide binding | Potency, µM (top dose mostly 58.2 µM), actives largely listed as inhibitors | actives 0.2% (n = 360,000); note: nearly all actives have a fitted effect of over 45% in size
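AMA1 (3D7) with his tag at 25 nM final met compounds first, then biotinylated RON2 peptide at 25 nM; detection used donor plus acceptor beads, 10 µg/mL apiece, read by AlphaScreen after 30 min at room temperature.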
Of the large screens only hits and unclear results are named; the others gave an inactive call; ! = not active in a repeat. Unless noted, calls come from the whole dose curve; as a rule, active = well fitted curve in the direction sought with a large enough effect; inconclusive = small, poorly fitted or top-dose-only effect, or another doubt; inactive = no such curve, though single readings can be large; an effect the other way counts as inactive or inconclusive.

CCOC(=O)N1CCN(C(=O)Cn2ccc3c(OC)cccc3c2=O)CC1	Pf growth 96h inconclusive
COCCN(C(=O)C1CC(=O)N(Cc2ccccc2)C1)c1nc(-c2ccc([N+](=O)[O-])cc2)cs1 (centres undefined)	Pf growth 48h 13µM, HCV inh inconclusive, Pf growth 96h inconclusive (no result: CHX counter, Shiga toxin inh)
O=C(Nc1ccc(S(=O)(=O)Nc2ncccn2)cc1)c1nn(Cc2ccccc2)c(=O)c2ccccc12	Pf growth 48h 1.9µM, HCV inh inconclusive, Pf growth 96h inconclusive
Cc1cccc(C(=O)Nc2ccc3c(c2)C(=O)NC3=O)c1	CHX counter 21
Cc1cccc(C)c1NC(=O)CN(CC(=O)O)CC(=O)O	none (no result: HCV inh, CHX counter, Shiga toxin inh, AMA1-RON2 inh)
Nc1nonc1-c1nc2ccccc2n1CC(=O)N/N=C/c1ccc(-c2cccc(C(=O)O)c2)o1	CHX counter 34, Shiga toxin inh 70
O=C(NC(Cc1ccccc1)C(=O)O)/C(=C/c1ccc([N+](=O)[O-])cc1)NC(=O)c1ccco1 (centres undefined)	none
COc1ccccc1CN1CC(C(=O)NCCc2ccccc2Cl)CCC1=O (centres undefined)	CHX counter 38, Shiga toxin inh 59
O=C(Cn1ncc2c3ccccc3n(Cc3ccc(F)cc3)c2c1=O)N1CCC2(CC1)OCCO2	Pf growth 48h 12µM, HCV inh inconclusive, Pf growth 96h inconclusive
CCCCON1C(=O)c2cccc3cccc(c23)C1=O	CHX counter 14.7, Shiga toxin inh 40.5
Cc1cccc(C)c1OCCCN1CCCC1	none (no result: Pf growth 48h)
COc1ccccc1OCCCC(=O)Nc1ccc(N2CCOCC2)cc1	CHX counter 13
O=c1ccc(-c2ccccc2)no1	Pf growth 48h inconclusive, Pf growth 96h inconclusive
CC1CN(C(=O)CCNC(=O)c2ccccc2Cl)CC(C)O1 (centres undefined)	none
Cc1cc(C)c2c(=O)n3c(nc2c1)C(C)NC(=O)c1cccnc1-3 (centres undefined)	none (no result: Pf growth 48h, HCV inh, Pf growth 96h, CHX counter, Shiga toxin inh)
Cc1ccc(-c2csc(N3CCN(c4ccc5nc(-c6ccncc6)n(CCN6CCCCC6)c5c4)CC3)n2)cc1	Pf growth 48h 1.5µM, HCV inh inconclusive, Pf growth 96h inconclusive
CCN(CC)CCn1c(NC(=O)c2ccc(C)cc2)nc2ccccc21	HCV inh inconclusive, Pf growth 96h 6.57µM, CHX counter 44.3 (no result: Shiga toxin inh)
CC(C)CNC(=O)c1ccccc1Oc1ccccc1	Pf growth 96h 15µM (no result: Pf growth 48h)
C=CCN1C=C2C(=O)C(C)(OC(=O)CCC(=O)OC)C(=O)C(Br)=C2C=C1c1ccc(OC)cc1 (centres undefined)	Pf growth 48h 15µM, HCV inh inconclusive, Pf growth 96h inconclusive
Cc1ccc(Cl)cc1NC(=O)c1ccc(CSc2nnnn2C)cc1	HCV inh inconclusive (no result: Pf growth 96h)
CCC(C)NC(=O)c1ccc(NC(=O)CC2SC(N3CCCC3)=NC2=O)cc1 (centres undefined)	Pf growth 96h inconclusive (no result: CHX counter, Shiga toxin inh)
Cc1cc2cc(NC(=O)c3ccco3)ccc2[nH]1	CHX counter 61, Shiga toxin inh 137
O=C(c1ccccc1)c1c2c(cc3sc4ccccc4[n+]13)-c1cccc3cccc-2c13	Pf growth 48h 0.928µM, HCV inh inconclusive, Pf growth 96h 0.465µM, CHX counter 27.5, Shiga toxin inh 38.0
COc1ccc(CNC(=O)COC(=O)c2ccc(Br)o2)cc1	none (no result: CHX counter, Shiga toxin inh)
CC(=O)N1CCOc2ccc(S(=O)(=O)N3CCC(C(=O)NCc4ccc(C)cc4)CC3)cc21	none
O=C(Nc1cccc(F)c1)Nc1ccc(Cl)cn1	CHX counter 24, Shiga toxin inh 38
CSCCC(NC(=O)c1cccc(S(=O)(=O)N2CCN(C(C)=O)CC2)c1)c1nc2ccccc2[nH]1 (centres undefined)	none (no result: Pf growth 48h, Pf growth 96h, CHX counter, Shiga toxin inh)
O=C(NCc1ccccc1)c1cc(C2COCCN2S(=O)(=O)c2ccccc2)on1 (centres undefined)	none (no result: Pf growth 48h, HCV inh, Pf growth 96h, CHX counter, Shiga toxin inh)
Fc1ccc(-n2nnnc2-c2cnc(-c3cccs3)nc2C(F)(F)F)cc1	Pf growth 48h inconclusive, HCV inh 10µM, Pf growth 96h 5.2µM
CCOC(=O)N1CCN(Cc2nc3cc(NC(=O)c4ccco4)ccc3n2CC)CC1	HCV inh inconclusive, CHX counter 23
CSc1cccc(N2CC(C(=O)N3CCN(S(=O)(=O)c4ccccc4Cl)CC3)CC2=O)c1 (centres undefined)	HCV inh inconclusive (no result: Pf growth 48h, Pf growth 96h, CHX counter, Shiga toxin inh)
CC(C)Oc1ccc(CC2CC(=O)NC2=O)cc1 (centres undefined)	Pf growth 96h 10µM
CCC(C)N(C(=O)c1csnn1)C(C(=O)NC1CCCC1)c1c(F)cccc1Cl (centres undefined)	none
CCCC[C@@H](C)C[C@@H](C)C(=O)N(C)[C@@H](CC(C)C)C(=O)N[C@H](C(=O)N(C)[C@H](C(=O)N1C[C@@H](O)C[C@H]1C(=O)N1C(=O)C=C[C@@H]1C)C(C)C)C(C)OC(C)=O (some centres undefined)	HCV inh 4µM (no result: Pf growth 48h, Pf growth 96h, CHX counter, Shiga toxin inh)
CCc1nc2ccc(C(=O)N3CCN(S(=O)(=O)CC)CC3)cn2c1N(CC)C(=O)NCCc1ccccc1	none (no result: Pf growth 48h, HCV inh, Pf growth 96h, CHX counter, Shiga toxin inh)
Cc1ccc(NC(=S)N2CCCCC2CO)cc1C (centres undefined)	CHX counter 15
CCc1ccc2nc(SCC(=O)NCC3CCCO3)c(C#N)cc2c1 (centres undefined)	HCV inh inconclusive
Cc1ccc(/C=C/C(=O)NCCc2c[nH]c3ccccc23)o1	HCV inh inconclusive
O=C(O)c1cccc(-n2cccc2/C=C2/NC(=O)N(c3ccc(Cl)cc3)C2=O)c1	Pf growth 96h inconclusive, AMA1-RON2 inh inconclusive
CCCCC(=O)N(C)c1c(CC)nc2c(OCC=C(C)C)cccn12	none (no result: Pf growth 48h, HCV inh, Pf growth 96h, CHX counter, Shiga toxin inh)
O=C(COc1ccc(Br)cc1)N1CCN(S(=O)(=O)/C=C/c2ccccc2)CC1	Pf growth 48h inconclusive, HCV inh inconclusive, Pf growth 96h 12µM
C[C@H](CO)N1C[C@H](C)[C@@H](CN(C)S(C)(=O)=O)Oc2c(NC(=O)C3CC3)cccc2C1=O	none (no result: Pf growth 48h, Pf growth 96h, CHX counter, Shiga toxin inh)
Cc1ccsc1/C=C1\SC(N)=NC1=O	CHX counter 20
CN1CCN(C(=O)c2cc3cc(Cl)ccc3[nH]2)CC1	Pf growth 96h 10µM, CHX counter 12!
O=C(N=Nc1c(O)[nH]c2ccccc12)Nc1ccccc1	none (no result: Pf growth 48h, Pf growth 96h, CHX counter, Shiga toxin inh)
CN1c2ccccc2-c2nc3ccccc3n2C1c1ccncc1 (centres undefined)	Pf growth 48h inconclusive, Pf growth 96h inconclusive
Cc1noc(C)c1-c1ccc2ncnc(NCc3cc(F)cc(F)c3)c2c1	none (no result: Pf growth 48h, HCV inh, Pf growth 96h, AMA1-RON2 inh)
COc1ccc(-c2cc(C(=O)Nc3cc(Cl)ccc3OC)no2)cc1	none
CCN(CC(=O)NCc1ccc(F)cc1)C(=O)C1CCN(S(=O)(=O)c2ccc(C(C)C)cc2)CC1	Pf growth 48h inconclusive, Pf growth 96h inconclusive (no result: CHX counter, Shiga toxin inh)
CCCCN(C(=O)c1cc(-c2ccc(F)cc2)nc2ccccc12)c1c(N)n(CCCC)c(=O)[nH]c1=O	Pf growth 48h inconclusive, HCV inh inconclusive, Pf growth 96h 7.38µM (no result: CHX counter, Shiga toxin inh)
CC(=O)Nc1c(C(=O)O)[nH]c2ccccc12	Pf growth 96h 10µM
Cc1nc2ccc(NS(=O)(=O)c3ccc4c(c3)OCCO4)cc2s1	HCV inh 3.2µM (no result: Pf growth 96h)
